Reference: PubChem BioAssay AID1619 (SRMLSC, 2009)
The campaign covered roughly 220,000 compounds. About 830 (0.38%) were called active.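 How the source made its calls: active means compound inhibiting the enzyme by more than half at any dose during confirmatory dose-response retesting; inconclusive means strong single-dose inhibitors picked by rank but not retested; inactive means the rest.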 These entries were drawn from the full list. Measured potencies and affinities stand elsewhere.

Molecular target: Leucine aminopeptidase (Plasmodium falciparum (isolate 3D7)) (UniProt Q8IL11)
Sequence (Q8IL11 whole entry, looked up): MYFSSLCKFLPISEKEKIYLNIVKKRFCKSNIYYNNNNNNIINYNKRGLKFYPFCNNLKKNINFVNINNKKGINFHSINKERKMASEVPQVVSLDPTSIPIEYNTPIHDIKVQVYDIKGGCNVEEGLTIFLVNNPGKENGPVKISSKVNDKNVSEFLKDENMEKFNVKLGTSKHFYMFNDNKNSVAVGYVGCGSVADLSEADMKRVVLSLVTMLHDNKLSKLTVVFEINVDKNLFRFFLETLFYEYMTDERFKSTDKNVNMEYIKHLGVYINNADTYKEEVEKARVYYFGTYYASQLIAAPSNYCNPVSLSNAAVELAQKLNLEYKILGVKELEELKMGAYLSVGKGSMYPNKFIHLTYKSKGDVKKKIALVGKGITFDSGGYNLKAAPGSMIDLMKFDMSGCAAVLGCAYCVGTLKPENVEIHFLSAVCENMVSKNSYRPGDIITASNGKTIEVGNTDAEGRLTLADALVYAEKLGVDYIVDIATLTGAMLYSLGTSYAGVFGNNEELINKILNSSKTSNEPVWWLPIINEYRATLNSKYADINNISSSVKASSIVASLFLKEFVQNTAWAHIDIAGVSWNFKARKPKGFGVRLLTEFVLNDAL
Experiment: P. falciparum M17LAP inhibitors, primary screen, biochemical, fluorogenic H-Leu-NHMec substrate, 1536-well (AID 1619);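 further: plate controls were full reaction with DMSO carrier for no effect and no enzyme background for full effect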
Conditions: recombinant M17LAP, H-Leu-NHMec fluorogenic kinetic assay; at 30 µM; hits give high values

inhibition, inactive:
O=C(CCSc1ccccc1)NC1CCCCCC1 2.59%
COc1ccc(C(=O)NCCCCCC(=O)N/N=C/c2ccco2)cc1OC -1.79%
C=CCn1c(-c2ccc(OC)c(OC)c2)n[nH]c1=S 13.8%
COc1ccc(S(=O)(=O)Nc2ccc3c(c2)OCO3)cc1 -4.98%
COc1ccccc1NC(=S)NCCSc1ccc(Cl)cc1 -3.97%
O=C(Nc1nccs1)c1ccc(S(=O)(=O)N2CCOCC2)cc1 7.17%
CCCC1=C(C(=O)OCC)C(c2ccncc2)n2ncnc2N1 (stereo not given) 5.84%
CC1=CC(C#N)(C#N)C(C#N)(C#N)C(c2ccccc2)N1 (stereo not given) -40.9%
O=C(O)C1CCCCC1C(=O)Nc1nccs1 (stereo not given) 15.9%
O=C(O)C1C2C=CC(C2)C1C(=O)Nc1cccc(F)c1 (stereo not given) 23.1%
O=C(O)C1CC=CCC1C(=O)Nc1cccc(C(=O)N2CCCCC2)c1 (stereo not given) 40.8%
O=C(O)C1CC=CCC1C(=O)Nc1cccc([N+](=O)[O-])c1 (stereo not given) 14.2%
O=C(Nc1cccc([N+](=O)[O-])c1)C1C2CC/C=C\CCC21 (stereo not given) 0.68%
O=C(O)C1CC=CCC1C(=O)NCCc1ccccc1 (stereo not given) 42%
O=C(Nc1nccs1)c1ccc(NC(=O)c2ccco2)cc1 9.18%
O=C(O)C1CCCCC1C(=O)NCCc1cccc(Cl)c1 (stereo not given) 75%
O=C(Nc1nc(-c2ccccc2)cs1)C1c2ccccc2Oc2ccccc21 1.51%
Cc1ccc(Cn2c(=O)cc(C(=O)O)c3ccccc32)cc1 -52.6%
CC(C)CC(=O)N1CCN(S(C)(=O)=O)CC1 9.33%
CCCc1cc(C(=O)N2CCN(S(=O)(=O)c3ccc(OC)c(OC)c3)CC2)cs1 -3.16%
COc1ccc(Cl)cc1C(=O)N(Cc1nc(-c2cccc(C)c2)no1)C(C)C -1.6%
CC(C)(C)c1ccc(C(=O)Nc2ccc(O)c3c(=O)cc(-c4cccc(Cl)c4)oc23)cc1 0.21%
Cc1nnc(-c2cnn(C)c2N)n1CCCN(C)C -1.24%
Cc1ccccc1N1CCN(C(=O)CN2C(=O)c3ccccc3C2=O)CC1 -9.93%
O=C(Nc1ccc2nsnc2c1)c1cccs1 6.9%
Cc1ccc(S(=O)(=O)Oc2ccccc2/C=N/Nc2ccc(C(=O)O)cc2)cc1 28%
CC(=O)CC(C)(C)Nc1nc2ccc([N+](=O)[O-])cc2o1 13.3%
COC(=O)c1ccc(C)c(NS(=O)(=O)c2ccc(C)c([N+](=O)[O-])c2)c1 1.7%
O=C1C2CCCN2C(c2ccc(F)cc2)N1c1nccs1 (stereo not given) 0.99%
Cc1cc(C)cc(Oc2ccc(NC(=O)C3CC=CCC3C(=O)O)cc2)c1 (stereo not given) 5.05%
Cc1cccc(Oc2ccc(NC(=O)C3CC=CCC3C(=O)O)cc2)c1 (stereo not given) 2.18%
Cc1cccc(-n2c(CNC(=O)c3ccc(S(=O)(=O)N(C)C)cc3)nnc2SCC(=O)Nc2ccc(F)cc2)c1 -5.07%
COc1cccc(CNc2nc3nc(C)cc(=O)n3[nH]2)c1 -3.52%
CC(C)(C)c1ccc(OC(=O)CN2C(=O)C3C4CCC(C4)C3C2=O)cc1 (stereo not given) -0.46%
CC(=O)Nc1cccc(C(=O)Nc2ccccc2C(=O)O)c1 4.74%
Cc1ccc(SCC(=O)Nc2ccccc2C(=O)O)cc1 -12.3%
Cc1c(C(=O)O)cnc2c([N+](=O)[O-])cnn12 12.2%
O=C(O)c1cc2ncc(-c3[nH]ncc3[N+](=O)[O-])cn2n1 15.3%
Cc1cnc2c(C(=O)O)cnn2c1 13.5%
CCOC(=O)c1cnc2c([N+](=O)[O-])cnn2c1C 12.8%
Cc1ccc(NC(=O)/C(Cl)=C/c2ccccc2)cc1C 0.91%
Cc1ccc(S(=O)(=O)N2CCN(c3ccc([N+](=O)[O-])c(NCCN4CCOCC4)c3)CC2)cc1 3.35%
CC(=O)Nc1nc(C)c(Oc2ccc(Cl)cc2Cl)c(=O)[nH]1 7.16%
CC(C)OC(=O)c1cc(NC(=O)C2C3CCC(O3)C2C(=O)O)cc(C(=O)OC(C)C)c1 (stereo not given) 2.91%
Cc1sc(NC(=O)c2cc3ccccc3oc2=O)c(C(=O)OC(C)C)c1-c1ccccc1 5.06%
O=C(O)C1C2CCC(O2)C1C(=O)NCc1ccc(Cl)cc1 (stereo not given) 2.78%
Cc1sc(NC(=O)C2C3CCC(O3)C2C(=O)O)nc1-c1ccc(CC(C)C)cc1 (stereo not given) 6.67%
O=C(c1cccc(C(F)(F)F)c1)N1CCc2c([nH]c3ccccc23)C1C(F)(F)F (stereo not given) -3.58%
Cc1cc(C)n(C2CC(=O)N(c3cccc(Cl)c3)C2=O)n1 (stereo not given) 10.2%
CCOc1cc(/C=N/n2cnnc2)ccc1OS(=O)(=O)c1ccc(C)cc1 -1.56%
O=C(NCCCN1CCCC1=O)c1cc(NS(=O)(=O)c2ccc(F)cc2)cc(NS(=O)(=O)c2ccc(F)cc2)c1 22.7%
Cc1cccc(NC(=O)CSc2ncnc3nc[nH]c23)c1 56.5%
Cc1cccc(NC(=O)CSc2ncnc3nc[nH]c23)c1C 43.9%
O=C(CSc1ncnc2nc[nH]c12)Nc1ccccc1C(F)(F)F 12%
O=C(CSc1ncnc2nc[nH]c12)Nc1ccc(Br)cc1Cl 9.25%
O=C(O)COc1cccc(NC(=O)C2CCCO2)c1 (stereo not given) 5.81%
C=CCn1c(O)c(N=Nc2nc3ccccc3c(=O)n2-c2ccccc2)c2ccccc21 -2.79%
O=C(CCCO)N/N=C/c1ccccc1[N+](=O)[O-] 8.09%
O=C(CSc1nc(O)c(-c2ccccc2)c(=O)[nH]1)N1CCOCC1 12.3%
CCOc1ccc(N2C(=O)C3Sc4[nH]c(=O)sc4C(c4ccc(OC)c(OC)c4)C3C2=O)cc1 (stereo not given) -5.76%
O=C(O)C1CC=CCC1C(=O)Nc1ccccc1C(=O)N1CCN(c2ccc(F)cc2)CC1 (stereo not given) 23.1%
Cc1ccc(C)c(NC(=O)C2CC3c4ccccc4C2c2ccccc23)c1 (stereo not given) -1.72%
Cc1ccccc1NC(=O)C1CC(Cl)=CCC1C(=O)O (stereo not given) 43.5%
Cc1ccc(N2CCN(C(=O)c3ccccc3NC(=O)C3CC=CCC3C(=O)O)CC2)cc1 (stereo not given) 49.9%
Cc1cc(NC(=O)C2CC=CCC2C(=O)O)no1 (stereo not given) 41.7%
O=C(O)C1CC=C(Cl)CC1C(=O)NCc1ccccc1 (stereo not given) 36.4%
O=C(NCCN1CCN(c2cccc(Cl)c2)CC1)C1CCCN(S(=O)(=O)c2cnc[nH]2)C1 (stereo not given) -4.03%
NC(=O)CN1CCN(c2ccccc2F)CC1 4.96%
C/C(=N/NC(=O)c1cn(-c2cccc(C)n2)cn1)c1ccc(C)cc1 -2.51%
CCOC(=O)c1ccc(-n2c(CN(CC)CC)nc3ccc([N+](=O)[O-])cc3c2=O)cc1 2.23%
Brc1cc2[nH]cnc2c2ccccc12 4.81%
Cn1c(N)c(C(=O)COc2ccc(C#N)cc2)c(=O)n(C)c1=O 7.75%
O=c1c(N2CCOCC2)coc2ccccc12 9.22%
CCCCc1sc(-c2c(C#N)c(N)nc3c2CCCCC3)cc1[N+](=O)[O-] 1.41%
O=C(CN1C(=O)C2C3C=CC(C4CC34)C2C1=O)Nc1cccc2ncccc12 (stereo not given) 6.24%
O=C(CN1C(=O)C2C3C=CC(C4CC34)C2C1=O)NCc1ccco1 (stereo not given) 1.4%
CCOc1ccc(-n2c(Cc3cc(=O)[nH]c(=O)[nH]3)nnc2SCc2cccnc2)cc1 6.43%
COc1ccc(N2CC(O)(c3ccc(C)cc3)[N+]3=C2CCCC3)cc1 (stereo not given) 1.14%
CC(C)OC(=O)c1cc(C(=O)c2cc(Br)ccc2O)coc1=N 0.53%
CC(C)OC(=O)c1cc(C(=O)c2cc(Cl)ccc2O)coc1=N -2.46%
COC(=O)c1cc(C(=O)c2cc(Cl)ccc2O)coc1=N 10.7%
COCCOC(=O)c1cc(C(=O)c2cc(Cl)ccc2O)coc1=N 12.5%
Cn1c(CC(=O)c2ccc(Br)cc2)[n+](C)c2ccccc21 2.42%
Nc1nc(CSc2ncn[nH]2)nc(Nc2ccc(F)cc2)n1 -4.26%
O=S(=O)(c1ccc2c(c1)OCCO2)N1CCC(n2nnc3cc(F)ccc32)CC1 4.13%
CC1(C)CC(=O)c2sc(NS(=O)(=O)c3ccc(Br)cc3)nc2C1 18.8%
CC1(C)CC(=O)c2sc(NS(=O)(=O)c3ccc(F)cc3)nc2C1 48.1%
c1ccc(-c2nc3nc4ccccc4nc3n2Cc2ccco2)cc1 1.08%
COc1ccc(-c2noc(CCCC(=O)N3CCOCC3)n2)cc1 -3.55%
CCOc1cc(/C=N/N=C2/NC(=O)C(CC(=O)O)S2)ccc1OCc1ccc(Cl)cc1 (stereo not given) 5.31%
COc1cc(/C=N/N=C2/NC(=O)C(CC(=O)O)S2)ccc1OCc1ccc(Cl)cc1 (stereo not given) 23.2%
CCOc1ccc2[nH]c(=O)c(CN(CCO)C(=O)CC)cc2c1 -5.26%
COC(=O)c1oc2ccc(Br)cc2c1NC(=O)c1ccccc1 14.5%
Nc1c(C(=O)c2ccccc2)oc2ccc(Br)cc12 -7.77%
C=CCNCCOc1c(C)cc(C)cc1Cl 20.1%
